Compound activity from PubChem BioAssay.
MEKK2mut PB1 HTS = signal of MEK5 binding to mutant human MEKK2 PB1 domain; percent response, % at 10 µM; actives 0.35% (n = 290,000); AID 1530; bead flow cytometry, Alexa488-MEK5 binding to MEKK2 mutant; in the data active = percent response above about 24%, passing the limit was not always enough
MEKK3 PB1 HTS = raises or lowers MEK5 binding to the human MEKK3 PB1 domain; bead-based flow cytometry, Alexa488-MEK5 binding to MEKK3; actives lie on both sides; 0 = blocked by unlabeled MEK5, 100 = vehicle; binding response (% of control), % at 10 µM; actives 1.4% (n = 290,000); AID 1529;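 active = binding response more than 3 SD above or below the average of its plate-row segment, actives on both sides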;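 also: Alexa488 bead fluorescence after subtracting the streptavidin-only scavenger bead signal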
MEKK2wt PB1 HTS = raises or lowers MEK5 binding to wildtype human MEKK2 PB1 domain; bead flow cytometry, Alexa488-MEK5 binding to MEKK2 WT; actives lie on both sides; binding response (% of control), % at 10 µM; actives 1.1% (n = 290,000); AID 1531; in the data active = binding response below about 67% or above about 130%
VLA-4 inh = inhibition in a human VLA-4 binding assay; VLA-4 expressing cells, ligand binding flow cytometry; inhibition, % (about 7 µM as worked out from the volumes in the protocol); actives 0.2% (n = 330,000); in the data active = inhibition above about 50%
MEKK2wt confirm = raises or lowers MEK5 binding to wildtype human MEKK2, retest; shares compounds with MEKK3 PB1 HTS; bead flow cytometry, Alexa488-MEK5 binding to MEKK2 WT; actives lie on both sides; binding response (% of control), % at 10 µM; actives 2.4% (n = 5,900); in the data active = binding response below about 16% or above about 210%; inactive = in between
MEKK2mut confirm = signal of MEK5 binding to mutant human MEKK2, retest. actives 2% (n = 5,900). percent response, % at 10 µM. shares compounds with MEKK3 PB1 HTS. bead flow cytometry, Alexa488-MEK5 binding to MEKK2 mutant; in the data active = percent response mostly above about 71%, no sharp cut-off; inactive = mostly below about 38%;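 also: higher means compound restores mutant binding toward wildtype level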
MEKK3-MEK5 inh = MEKK3-MEK5 PB1 inhibition, single concentration confirmation. actives 1.8% (n = 5,900). binding response (% of control), % at 10 µM. shares compounds with MEKK3 PB1 HTS. bead flow cytometry, Alexa488-MEK5 binding to MEKK3; stronger effect = lower value;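 active = binding response below 72% of control, or above a set upper limit, though filed actives all read lower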;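 also: 100% = DMSO only wells and 0% = binding blocked by excess unlabeled MEK5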
An asterisk follows results filed as active; x = no result given; [ ] = dose if it differs, or a comment. Most compounds without a hit are left out; they make up all but 2.2% or so of the library.

SMILES | MEKK2mut PB1 HTS | MEKK3 PB1 HTS | MEKK2wt PB1 HTS | VLA-4 inh | others
O=C1Nc2ccc(Br)cc2/C1=C/c1ccc(C(=O)O)cc1 | 1.0 | 96.0 | 96.0 | 11.7
C#CCOCCOCCOCCNc1nc(N2CCN(C(=O)[C@H]([C@@H](C)CC)n3cc([C@@H](N)Cc4ccc(O)cc4)nn3)CC2)nc(N2CCN(C(=O)[C@H](Cc3ccc(O)cc3)n3cc([C@@H](N)CC(C)C)nn3)CC2)n1 | 50.0 | 114.0 | 181.0* | 1.9 | MEKK2wt confirm=118.0;MEKK2mut confirm=8.0;MEKK3-MEK5 inh=101.0
CN(C)CCCN1c2ccccc2Sc2ccc(C(F)(F)F)cc21 | 13.0 | 112.0 | 154.0* | -14.8 | MEKK2wt confirm=144.0;MEKK2mut confirm=26.0;MEKK3-MEK5 inh=106.0
COc1ccc(C(=O)NCC(=O)OCC(=O)Nc2cc(OC)ccc2OC)cc1 | 2.0 | 99.0 | 98.0 | 18.7
O=C(CN(C(=O)C1CSC(=O)C1)c1cccc(F)c1)NCc1ccc2c(c1)OCO2 (configuration not stated) | 0.0 | 98.0 | 101.0 | 7.3
COc1ccc(NC(=S)Nn2cnnc2)cc1OC | -17.0 | 80.0 | 75.0 | 6.2
CCOC(=O)CCNC(=O)N1CCCC(CNS(=O)(=O)c2cccs2)C1 (configuration not stated) | 0.0 | 101.0 | 98.0 | 1.0
Cc1oc(/C=N/NC(=O)CC2(C)OCCO2)cc1Br | 2.0 | 132.0* | 111.0 | -2.8 | MEKK2wt confirm=107.0;MEKK2mut confirm=6.0;MEKK3-MEK5 inh=106.0
COc1ccccc1C(=O)NCCNC(=O)c1ccc(C)nc1 | 5.0 | 103.0 | 97.0 | -40.6
Nc1c(Cl)cnn(-c2ccccc2)c1=O | x | x | x | 13.2
CN(C)C(=O)c1ccc(NC(=O)CN2C(=O)NC3(CCCc4ccccc43)C2=O)cc1 (configuration not stated) | x | x | x | -9.7
Cc1ccc(CNS(=O)(=O)c2c(C)[nH]c(=O)[nH]c2=O)cc1 | 4.0 | 98.0 | 101.0 | 3.9
NC(CCCCCP(=O)(c1ccccc1)c1ccccc1)C(=O)O (configuration not stated) | 6.0 | 107.0 | 104.0 | -2.2
O=C(CCc1nc2ccccc2s1)c1ccccc1 | -2.0 | 108.0 | 98.0 | 1.8
CCN(CC)C(=O)CC(c1cc(OC)c(OC)c(OC)c1)c1c(OC)cc(OC)c2ccc(=O)oc12 (configuration not stated) | 2.0 | 123.0 | 151.0* | -3.8 | MEKK2wt confirm=101.0;MEKK2mut confirm=-6.0;MEKK3-MEK5 inh=100.0
COc1ccccc1N1CCN(Cc2nc(N)nc(Nc3ccc(C)c(Cl)c3)n2)CC1 | 7.0 | 104.0 | 117.0 | 33.8
CCCN1CCC(=O)N(CCSc2ccc(NC(C)=O)cc2)CC1 | 1.0 | 71.0*[inhibitor] | 108.0 | -10.1 | MEKK2wt confirm=98.0;MEKK2mut confirm=-4.0;MEKK3-MEK5 inh=97.0
COc1cc2ccccc2cc1C(=O)NC(=S)Nc1cc(C(=O)O)ccc1C | 0.0 | 129.0* | 110.0 | x | MEKK2wt confirm=100.0;MEKK2mut confirm=0.0;MEKK3-MEK5 inh=103.0
O=C(COC(=O)c1cccc(Br)c1)Nc1ccc2[nH]c(=O)[nH]c2c1 | x | x | x | 10.7
CN(C)C(=O)NCc1ccc(S(N)(=O)=O)cc1 | -8.0 | 39.0*[inhibitor] | 50.0 | 7.0 | MEKK2wt confirm=100.0;MEKK2mut confirm=1.0;MEKK3-MEK5 inh=102.0
Cc1cccc(NC(=O)CC2CCC2)c1 | -26.0 | 2.0*[inhibitor] | -1.0*[inhibitor] | -5.5 | MEKK2wt confirm=106.0;MEKK2mut confirm=4.0;MEKK3-MEK5 inh=102.0
CCOc1ccc(NC(=O)CSc2nnc(C3CC3)n2C)cc1 | -1.0 | 93.0 | 97.0 | 1.9
NNc1nc(-c2ccccc2)nc2sc3c(c12)CCCC3 | 1.0 | 142.0* | 114.0 | -10.6 | MEKK2wt confirm=103.0;MEKK2mut confirm=15.0;MEKK3-MEK5 inh=106.0
COc1cc(/C=N/O)ccc1OCc1ccc(Cl)cc1 | -4.0 | 96.0 | 92.0 | 5.8
CC(C)CCn1c(CN2CCN(C(=O)c3ccco3)CC2)nc2c1c(=O)n(C)c(=O)n2C | 5.0 | 95.0 | 98.0 | -11.8
Cc1cccnc1NC(=O)C(C)N1C(=O)c2ccccc2C1=O (configuration not stated) | 24.0 | 131.0* | 119.0 | -4.2 | MEKK2wt confirm=99.0;MEKK2mut confirm=1.0;MEKK3-MEK5 inh=100.0
